Measurements: PMC4336329 (PLoS ONE, 2015)
Among all 310,000 compounds or so, about 14,000 (4.5%) showed an effect of 50% or more. Effects have a minus sign here. The sample as a whole holds a higher share of strong results than the screen did.

What follows are compounds tested against human ether-à-go-go-related gene (hERG) potassium channel (human, UniProt Q12809) (assay: primary screen, population patch clamp on CHO cells stably expressing hERG; higher = less effect of the substance).
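Also: peak tail current of the secondary pulse compared with the same well before compound.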

Sequence of human ether-à-go-go-related gene (hERG) potassium channel (Q12809 whole entry, looked up): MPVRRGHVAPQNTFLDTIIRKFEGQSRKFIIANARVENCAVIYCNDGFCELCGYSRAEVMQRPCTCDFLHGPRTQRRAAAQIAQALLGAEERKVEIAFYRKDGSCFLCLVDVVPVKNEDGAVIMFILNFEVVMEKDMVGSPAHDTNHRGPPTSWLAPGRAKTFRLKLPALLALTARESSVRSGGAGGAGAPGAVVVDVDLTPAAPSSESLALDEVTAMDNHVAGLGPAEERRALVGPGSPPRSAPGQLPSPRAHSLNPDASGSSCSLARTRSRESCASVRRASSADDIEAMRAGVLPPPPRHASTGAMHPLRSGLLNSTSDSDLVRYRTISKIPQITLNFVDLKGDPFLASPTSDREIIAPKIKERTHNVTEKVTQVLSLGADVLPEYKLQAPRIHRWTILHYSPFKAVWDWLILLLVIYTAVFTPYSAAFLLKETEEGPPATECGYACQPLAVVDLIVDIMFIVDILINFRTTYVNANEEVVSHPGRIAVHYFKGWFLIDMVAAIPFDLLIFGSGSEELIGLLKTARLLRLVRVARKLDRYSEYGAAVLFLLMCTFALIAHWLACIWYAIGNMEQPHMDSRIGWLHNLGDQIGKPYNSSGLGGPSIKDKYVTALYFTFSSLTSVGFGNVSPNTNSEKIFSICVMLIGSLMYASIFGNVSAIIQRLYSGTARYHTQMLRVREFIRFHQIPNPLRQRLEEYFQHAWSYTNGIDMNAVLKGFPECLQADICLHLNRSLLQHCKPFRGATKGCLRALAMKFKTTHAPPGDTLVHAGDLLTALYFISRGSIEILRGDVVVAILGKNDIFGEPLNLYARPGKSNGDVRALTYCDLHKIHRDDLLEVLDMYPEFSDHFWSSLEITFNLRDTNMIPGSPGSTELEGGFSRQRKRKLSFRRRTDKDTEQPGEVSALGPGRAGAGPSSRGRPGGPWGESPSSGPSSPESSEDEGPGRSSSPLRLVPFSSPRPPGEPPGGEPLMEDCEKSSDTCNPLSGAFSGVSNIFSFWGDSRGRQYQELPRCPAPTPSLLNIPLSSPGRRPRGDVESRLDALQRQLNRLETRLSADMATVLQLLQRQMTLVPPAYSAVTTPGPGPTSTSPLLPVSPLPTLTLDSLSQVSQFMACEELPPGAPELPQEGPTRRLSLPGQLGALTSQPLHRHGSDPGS

SMILES	hERG current change (%, negative = inhibition) at 10uM
CCCn1c(NCc2ccc(C)o2)nc2ccccc21	-24.1%
CCn1cnc2sc(C(=O)N(Cc3ccc(N(C)C)cc3)Cc3ccco3)c(C)c2c1=O	-22.2%
O=C(CCC(=O)N1CCSc2ccccc21)NCCc1ccccc1	-30.5%
COc1ccc(Oc2nccc(OC)c2C#N)cc1	-0.188%
CCN1CCN(CCCNC(=O)C(=O)c2c(C)[nH]c3ccccc23)CC1	3.67%
O=C(CSc1nc2ccccc2s1)NCCOc1ccc(Cl)cc1	-3.32%
O=C1CSc2ccc(C(=O)Nc3cccc(S(=O)(=O)Nc4ccc(Br)cc4)c3)cc2N1	15%
c1ccc2[nH]c(CCCc3nc4ccccc4[nH]3)nc2c1	-7.32%
O=C(O)C(Cc1c[nH]c2ccccc12)N1C(=O)C2C3c4ccccc4C(c4ccccc43)[C@@H]2C1=O (some centres unmarked)	18%
Fc1ccccc1-c1csc(=Nc2cccnc2)n1CC1CCCO1 (centres unmarked)	-16.8%
CCOc1ccc(NC(=O)C(CC)n2nc(C)c3c(C)n(-c4ccccc4)nc3c2=O)cc1 (centres unmarked)	-30.1%
CCOc1ccc(/C=N/NC(=O)c2cc(-c3cccn3C)n[nH]2)cc1	5.27%
CCOc1ccccc1NC(=O)COC(=O)CC(C)(C)CC1=NS(=O)(=O)c2ccccc2N1	-60.5%
O=C(CCCC(=O)N1CCN(c2ccc([N+](=O)[O-])cc2)CC1)c1ccccc1	-72%
COc1cccc(CNC(=O)C2CCCN(c3ncnc4c3nc3n4CCCCC3)C2)c1 (centres unmarked)	-55.6%
CC1=C(C)CC(C(=O)Nc2nccs2)C(C(=O)O)C1 (centres unmarked)	28.7%
Cc1nn(CC(=O)NCCCN2CCCCC2)c(=O)c2cc(-c3ccccc3)nn12	-49.4%
I.c1ccc2c(c1)nc(N1CCCCCC1)c1ccccc12	0.834%
CCN1CCN(Cc2cc(Br)cc(OC)c2O)CC1	-20.4%
O=C(CN1CCN(CC(=O)Nc2ccc(OCc3ccccc3)cc2)CC1)Nc1ccc(F)cc1	-72.5%
O=C(CCN1CCN(c2ccccc2)CC1)N/N=C/c1ccccc1O	-16%
CN(C)c1nc2ccccc2c(N)c1-c1ccccc1.O=C(O)C(=O)O	-65.9%

SMILES	hERG current change (%, negative = inhibition) at 10uM
O=C(Nc1ccc(C(=O)NCCCN2CCN(c3ccccc3)CC2)cc1)C1=CSCCO1	-38.2%
OCCn1ccc(-c2ccccc2OCc2ccc(F)cc2)n1	4.9%
CCn1c2c(c3cc(Cl)ccc31)CCCC2=O	3.71%
CN(C)CCCN(C(=O)c1ccc(S(=O)(=O)N2CCOCC2)cc1)c1nc2cc3c(cc2s1)OCO3.Cl	-61.4%
CC1(C)OC(=O)C(=NNc2ccccc2[N+](=O)[O-])C(=O)O1	24.3%
CC(C)CC(c1nnnn1Cc1cccs1)N1CCN(c2nc3ccccc3s2)CC1 (centres unmarked)	0.473%
Cc1nc(N2CCC(C)CC2)c2oc3ccccc3c2n1	6.63%
CC(C(=O)OCC(=O)Nc1cccc(S(=O)(=O)N2CCOCC2)c1)N1C(=O)c2ccccc2C1=O (centres unmarked)	-58%
Cc1cc(-c2nn(-c3ccccc3F)cc2CN2CCN(c3ccccn3)CC2)c(C)s1	18.6%
CCCCN(C)CC(O)Cn1cc(/C=C/C(=O)c2cccs2)c2ccccc21 (centres unmarked)	-33.7%
N#Cc1ccccc1NC(=O)COC(=O)CCc1ccccc1	-14.9%
O=C(Nc1cccc(C(=O)N2CCOCC2)c1)c1ccccc1Cl	-17%
COc1ccc(C(=O)Nc2cc([N+](=O)[O-])ccc2N2CCN(C)CC2)cc1	-30.3%
O=C(/C=C/c1cccc(Cl)c1)Nc1ccncc1	-17.1%
CCc1nn(CCCC(=O)NCc2cc(Br)ccc2OC)c(=O)c2cc3occc3n12	-2.73%
COc1ccccc1NS(=O)(=O)c1ccc(N/N=C(\C)C(C)C)c([N+](=O)[O-])c1	9.29%
O=C(NCc1ccccc1F)C1CCN(S(=O)(=O)c2ccccc2)CC1	-12.1%
Cc1nc2ccc3nc(NC(=O)c4ccc5c(c4)OCCO5)sc3c2s1	2.9%
CC(=O)Nc1ccc(NC(=O)C2CCN(C(=O)c3ccc([N+](=O)[O-])cc3)CC2)cc1	-0.926%
CCSC(=S)c1c(C)[nH]n(-c2ccccc2)c1=O	12.9%
CCOc1ccc(N2CC(C(=O)Nc3cc(Cl)ccc3-n3cncn3)CC2=O)cc1 (centres unmarked)	-64.2%
COc1ccc(Nc2nc(N3CCN(C)CC3)nc3ccccc23)c(OC)c1	-75.4%

SMILES	hERG current change (%, negative = inhibition) at 10uM
Cc1ccc2c(c1)C(c1ccccc1)=NCC(=O)N2	-12.8%
Cc1ccc2c(C(=O)CN3CCCC3)c(C)[nH]c2c1	-6.89%
COc1ccc(-c2noc(CN(C)C(=O)CCN3C(=O)[C@H]4CC=CC[C@H]4C3=O)n2)cc1	-2%
CN1C(=S)SC(/[N+]([O-])=C\c2ccccc2)C1(C)C (centres unmarked)	-15.4%
CC(C)Sc1cc(N2CCOCC2)nc(-c2ccccc2)n1	2.76%
CSc1nc(C)c2c(n1)N(c1ccc(O)cc1)CC2	4.88%
CC(=O)Nc1nc(-c2ccc(Cl)cc2)nc(C)c1C(C)=O	-19.8%
Nc1nc(CN2CCN(c3ccccc3)CC2)nc(N2CCCc3ccccc32)n1	-39.6%
COc1ccc2[nH]cc(C(O)CN3CCN(c4ccccc4F)CC3)c2c1 (centres unmarked)	-22%
O=S(=O)(Nc1ccc2c(c1)nc1n2CCN(Cc2ccccc2)C1)c1ccc(Cl)cc1	-2.38%
CCOC(=O)Nc1nnc(Cc2ccc(Cl)c(Cl)c2)s1	5.09%
Nc1nccc(-c2ccc(-n3cnc4ccccc43)cc2)n1	-25.3%
O=C(NCc1ccccc1CN1CCCC1)C1CCN(S(=O)(=O)c2ccc(Cl)cc2)CC1	-69.4%
COc1ccc(S(=O)(=O)N2CCN(c3ccc4nnc(-c5ccc(F)cc5)n4n3)CC2)cc1	-19.4%
COc1ccc(C2c3ccc(O)cc3Oc3ncn4nc(-c5ccccn5)nc4c32)cc1OC (centres unmarked)	-71.3%
CSc1ccc(CNC(=O)C2CCC(=O)N(CCc3cccc(F)c3)C2)cc1 (centres unmarked)	-77.1%
COc1cc(C(=O)N2CCC(n3cnc4cc(F)ccc43)CC2)cc(OC)c1OC	-56.9%
COCCCn1c(C(=O)N2CC(C)OC(C)C2)cc2c(=O)n3cccc(C)c3nc21 (centres unmarked)	0.735%
CCOc1ccc2c(c1)c(N=NC(N)=S)c(O)n2C	1.21%
O=C(O)C(=O)O.O=[N+]([O-])c1cccc(CN2CCN(Cc3ccc(Cl)cc3)CC2)c1	-70.8%
O=C(c1ccc(C(F)(F)F)cc1)C1CCCN(C(=O)CCc2cnccn2)C1 (centres unmarked)	-15.1%
N#C/C(=C/c1ccc(Sc2nc3ccccc3[nH]2)o1)c1cccc(Br)c1	21.3%

SMILES	hERG current change (%, negative = inhibition) at 10uM
CC(O)c1nc2ccccc2n1Cc1ccccc1 (centres unmarked)	3.15%
COCCN=C1NN=C(c2ccc(C)c([N+](=O)[O-])c2)CS1	11.7%
Cc1cccn2cc(-c3cccc(S(=O)(=O)N4CCOCC4)c3)nc12	0.676%
CSCC[C@H](NC(=O)OC(C)(C)C)c1nnc(SCc2ccccc2)o1	-51.3%
CCOCCCn1c(=NC(C)=O)c(C(=O)OCC)cc2c(=O)n3ccccc3nc21	-22.9%
C=CCn1c(SCC(=O)Nc2ccc(F)cc2)nnc1-c1cnccn1	-58.9%
COc1ccc(Cn2nnnc2C(c2cc3ccc(OC)cc3[nH]c2=O)N2CCCCCC2)cc1 (centres unmarked)	-13.6%
COCCCN(C(=S)Nc1cc(Cl)cc(Cl)c1)C(C)c1ccccn1 (centres unmarked)	-38.8%
CN(CC(=O)Nc1ccc(Cl)c(C(F)(F)F)c1)C(=O)C1CCC1	-14.8%
Cc1ccccc1Nc1ncnc2c1cnn2C	4.92%
CCN(CC)CCCNC(=O)c1cc(-c2cccc(Cl)c2)on1	-60.7%
COc1ccccc1CC(=O)N(Cc1ccccc1)c1ccc(C)cc1	-16%
CCOC(=O)N1CCC(NC(=O)c2cc(-c3ccc(F)cc3)[nH]c2C)CC1	-0.721%
CC(=O)n1cc(/C=C2/N=C(c3ccccc3)OC2=O)c2ccccc21	7.37%
CN1CCN(/N=C/c2nc(-c3ccccc3)n3ccccc23)CC1	-19.9%
COc1cccc(CN2C(=O)CCC2(C)C(=O)NC2CCCCC2)c1 (centres unmarked)	12.9%
CCOC(=O)c1sc2nc(CN3CCN(c4cccc(C(F)(F)F)c4)CC3)[nH]c(=O)c2c1C	8.43%
CNC(=O)c1ccccc1NC(=O)C1CC(=O)N(c2ccc(OC)cc2)C1 (centres unmarked)	-12.3%
CN(C(=O)c1cccc(N2C(=O)C3C4C=CC(C4)C3C2=O)c1)C1CCCCC1 (centres unmarked)	0.921%
CCc1cc(=O)oc2cc(C)cc(OCC(=O)NCc3cccnc3)c12	-31.5%
